Experimental data from PubChem BioAssay (Tox21).
Records with an inconclusive call do not appear. Activity calls are given as the source filed them. Unless noted, calls come from the whole dose curve; as a rule, active = well fitted curve in the direction sought with a large enough effect in the repeat runs; inconclusive = weak or mixed curves; inactive = no such curve, though single readings can be large; an effect the other way counts as inactive or inconclusive.

How the values were obtained:
[1] = qHTS assay to identify small molecule agonists of the hypoxia (HIF-1) signaling pathway - cell viability counter screen (AID 1224844; calls by dose curve; note: nearly all actives have a fitted effect of over 50% in size)
Outline: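 Cytotoxicity was measured in parallel with the HRE-driven beta-lactamase readout: after 17 hrs of compound exposure at 37C, HRE-bla ME-180 cells received CellTiter-Glo and luminescence was recorded 30 min later.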

[2] = qHTS assay to identify small molecule agonists of H2AX (AID 1224845; active = well fitted activation curve with a large enough effect in the signal ratio in the repeat runs, not every such curve was filed as active; the % refers to the signal ratio)
Outline: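 Wild-type CHO-K1 cells, plated overnight, exposed 3hr at 37C to 15 concentrations (0.76% DMSO final). Lysed, then HTRF anti-pH2AX (S139) cryptate and anti-H2AX-d2 antibodies, 24 hr room temperature; 665/620 nm emission read.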

[3] = qHTS assay to identify small molecule agonists of the hypoxia (HIF-1) signaling pathway (AID 1224846; active = well fitted activation curve with a large enough effect in the signal ratio in the repeat runs, not every such curve was filed as active; the % refers to the signal ratio)
Outline: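 Compounds from the Tox21 10K library, dissolved in DMSO, are tested for induction of a hypoxia response element–controlled beta-lactamase reporter in ME-180 cells. Exposure lasts 17 hrs at 37C after a 5 hr settling period, followed by CCF4-AM FRET substrate.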

[4] = qHTS assay to identify small molecule agonists of H2AX - cell viability counter screen (AID 1224847; calls by dose curve; note: top concentration of the series differs between compounds; nearly all actives have a fitted effect of over 30% in size)
Outline: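 Viability of CHO-K1 (wild type) cells after 3 hr compound exposure was measured by CellTiter-Glo luminescence.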

[5] = qHTS RealTime-Glo MT Cell Viability Assay in HepG2 cells - 24 hour (AID 1224867); note: nearly all actives have a fitted effect of over 50% in size
Outline: (§1)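 Tox21 10K library screened in qHTS format on HepG2 cells carrying RealTime-Glo reagents. Compounds were added after a 5 h preincubation, and the luminescent signal from continuous culture was measured repeatedly during 40 h treatment.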

[6] = qHTS RealTime-Glo MT Cell Viability Assay in HEK293 cells - 32 hour (AID 1224868); note: top concentration of the series differs between compounds; nearly all actives have a fitted effect of over 50% in size
Outline: (§2)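 Luminescence generated by NanoLuc from substrate produced by living HEK293 cells served as the viability signal. Each value reflects the reading at its stated time point during continuous 40 h compound exposure at 37 C.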

[7] = A CellTox Green Cytotoxicity Assay to monitor cytotoxicity in HEK293 cells - 0 hour (AID 1224869); note: nearly all actives have a fitted effect of over 50% in size
Outline: (§3)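 Cells (HEK293, 600/well) and dye reagent are dispensed together. After 5 h at 37 C, 23 nL compound is pinned in. Plates stay at 37 C for 40 h with fluorescence read at 0h, 8h, 16h, 24h, 32h and 40h.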

[8] = qHTS RealTime-Glo MT Cell Viability Assay in HepG2 cells - 40 hour (AID 1224870); note: nearly all actives have a fitted effect of over 50% in size
Outline: (§4)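 HepG2 cells (600/well) mixed with RealTime-Glo MT reagent, settled 5 h at 37 C/5% CO2 before compound addition. Nonlytic NanoLuc luminescence from viable-cell prosubstrate reduction read repeatedly during 40 h treatment at 37 C.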

[9] = A CellTox Green Cytotoxicity Assay to monitor cytotoxicity in HEK293 cells - 40 hour (AID 1224871); note: nearly all actives have a fitted effect of over 45% in size
Outline: as §3

[10] = qHTS RealTime-Glo MT Cell Viability Assay in HEK293 cells - 16 hour (AID 1224872)
Outline: as §2

[11] = qHTS RealTime-Glo MT Cell Viability Assay in HepG2 cells - 8 hour (AID 1224873); note: nearly all actives have a fitted effect of over 55% in size
Outline: as §4

[12] = qHTS RealTime-Glo MT Cell Viability Assay in HEK293 cells - 40 hour (AID 1224874); details: RealTime-Glo luminescence; max response: hits give low values; note: nearly all actives have a fitted effect of over 50% in size
Outline: (§5)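 Real-time viability in HEK293: signal arises when living cells convert a prosubstrate for NanoLuc in the medium, so luminescence tracks viable cell number. Compound (23 nL, DMSO) added 5 h post-seeding; kinetic reads at 0–40 h, 37 C.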

[13] = A CellTox Green Cytotoxicity Assay to monitor cytotoxicity in HEK293 cells - 24 hour (AID 1224875); note: series mostly up to about 77 µM; nearly all actives have a fitted effect of over 45% in size
Outline: as §3

[14] = A CellTox Green Cytotoxicity Assay to monitor cytotoxicity in HepG2 cells - 16 hour (AID 1224876); note: nearly all actives have a fitted effect of over 45% in size
Outline: (§6)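 Cells and non-lytic dye reagent are dispensed together (600 HepG2 cells/well) and incubated 5 h before DMSO compound transfer. Kinetic fluorescence is then recorded in the same wells during 40 h at 37 C.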

[15] = A CellTox Green Cytotoxicity Assay to monitor cytotoxicity in HepG2 cells - 24 hour (AID 1224878); note: nearly all actives have a fitted effect of over 45% in size
Outline: as §6

[16] = A CellTox Green Cytotoxicity Assay to monitor cytotoxicity in HepG2 cells - 40 hour (AID 1224879); note: nearly all actives have a fitted effect of over 40% in size
Outline: as §6

[17] = qHTS RealTime-Glo MT Cell Viability Assay in HEK293 cells - 0 hour (AID 1224880)
Outline: as §5

[18] = qHTS RealTime-Glo MT Cell Viability Assay in HepG2 cells - 32 hour (AID 1224877); note: nearly all actives have a fitted effect of over 55% in size
Outline: as §1
% is set by controls: 0 for no effect and ±100 for the full control effect.

Nc1ccccn1
inactive: Potency [1] | Potency [2] | outcome [3] | outcome [4] | outcome [5] | Potency [6] | outcome [7] | Potency [8] | Potency [9] | Potency [10] | outcome [11] | max response [12] -3.82% | outcome [13] | outcome [14] | outcome [15] | Potency [16] | Potency [17]

Cc1ncc(COP(=O)(O)O)c(C=O)c1O
inactive: Potency [1] | Potency [2] | outcome [3] | outcome [4] | outcome [5] | Potency [6] | outcome [7] | Potency [9] | Potency [10] | outcome [11] | max response [12] -0.601% | outcome [13] | outcome [14] | Potency [18] | outcome [15]

CC(C)(C#N)Nc1nc(Cl)nc(NC2CC2)n1
inactive: Potency [1] | Potency [2] | outcome [3] | outcome [4] | outcome [5] | Potency [6] | outcome [7] | Potency [8] | Potency [9] | Potency [10] | max response [12] 1.79% | outcome [13] | outcome [14] | Potency [18] | outcome [15] | Potency [16] | Potency [17]

Nc1ccncc1N
inactive: Potency [1] | Potency [2] | outcome [3] | outcome [4] | outcome [5] | Potency [6] | outcome [7] | Potency [8] | Potency [9] | outcome [11] | max response [12] 13% | outcome [13] | outcome [14] | outcome [15] | Potency [17]

O=C(O)Cc1csc(-c2ccc(Cl)cc2)n1
inactive: Potency [1] | Potency [2] | outcome [3] | outcome [4] | outcome [5] | Potency [6] | outcome [7] | Potency [8] | Potency [9] | Potency [10] | outcome [11] | max response [12] 1.2% | outcome [13] | Potency [18] | outcome [15] | Potency [16] | Potency [17]

C=CN1CCCCCC1=O
inactive: Potency [1] | Potency [2] | outcome [3] | outcome [4] | outcome [5] | Potency [6] | outcome [7] | Potency [8] | Potency [9] | Potency [10] | max response [12] 3.47% | outcome [13] | outcome [14] | Potency [18] | outcome [15] | Potency [16] | Potency [17]

O=C(O)CNC(=O)c1ccc(CO)o1
inactive: Potency [1] | Potency [2] | outcome [3] | outcome [4] | outcome [5] | Potency [6] | outcome [7] | Potency [8] | Potency [9] | Potency [10] | max response [12] 3.96% | outcome [13] | outcome [14] | Potency [18] | outcome [15] | Potency [16] | Potency [17]

CCCOC(=O)CC
inactive: Potency [1] | Potency [2] | outcome [3] | outcome [4] | outcome [5] | Potency [6] | outcome [7] | Potency [8] | Potency [9] | Potency [10] | outcome [11] | max response [12] 8.31% | outcome [13] | outcome [14] | outcome [15] | Potency [16] | Potency [17]

CN1CC(=O)N/C1=N/C(=O)Nc1cccc(Cl)c1
inactive: Potency [1] | Potency [2] | outcome [3] | outcome [4] | outcome [5] | Potency [6] | outcome [7] | Potency [8] | Potency [9] | Potency [10] | outcome [11] | max response [12] -14.4% | outcome [13] | outcome [15] | Potency [16] | Potency [17]

NO
inactive: Potency [1] | Potency [2] | outcome [3] | outcome [4] | outcome [5] | Potency [6] | outcome [7] | Potency [8] | Potency [9] | Potency [10] | outcome [11] | max response [12] -12.7% | outcome [13] | outcome [14] | outcome [15] | Potency [16] | Potency [17]

C=CC(=O)OCCCl
inactive: Potency [1] | Potency [2] | outcome [3] | outcome [4] | outcome [5] | Potency [6] | outcome [7] | Potency [8] | Potency [9] | outcome [11] | max response [12] 21% | outcome [13] | outcome [15] | Potency [16] | Potency [17]

CC1OC1C1CCC2(C)OC2C1 (configuration not stated)
inactive: Potency [1] | Potency [2] | outcome [3] | outcome [4] | outcome [5] | Potency [6] | outcome [7] | Potency [8] | Potency [9] | Potency [10] | max response [12] 1.23% | outcome [13] | Potency [18] | Potency [17]

C1CCC2(CCCCO2)OC1
inactive: Potency [1] | Potency [2] | outcome [3] | outcome [4] | outcome [5] | Potency [6] | outcome [7] | Potency [8] | Potency [9] | Potency [10] | outcome [11] | max response [12] -6.53% | outcome [13] | outcome [14] | outcome [15] | Potency [16]

CCN(CC#N)c1cccc(C)c1
inactive: Potency [1] | Potency [2] | outcome [3] | outcome [4] | outcome [5] | Potency [6] | outcome [7] | Potency [8] | Potency [9] | outcome [11] | max response [12] 13% | outcome [13] | Potency [18] | outcome [15] | Potency [16] | Potency [17]

NC(=O)N[C@@H](CCC(=O)O)C(=O)O
inactive: Potency [1] | Potency [2] | outcome [3] | outcome [4] | outcome [5] | Potency [6] | outcome [7] | Potency [8] | Potency [9] | Potency [10] | outcome [11] | max response [12] 5.25% | outcome [13] | outcome [14] | Potency [16] | Potency [17]
